In PubChem BioAssay (NCI):
This is part of a sample that, as a whole, favours compounds with a hit. Of some 79,000 tested, about 15% had one in any assay. The source made the active and inactive calls. Rule as the data show it: active = growth inhibition above about 70%; inactive = the rest.

Experiments:
[1] = NCI Yeast Anticancer Drug Screen. Data for the rad52 strain (AID 147);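 also: 0% = growth of vehicle-treated control cultures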; details: S. cerevisiae rad52 mutant growth inhibition, active compounds read high
How it was run: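 Yeast strain carrying a DNA damage repair alteration was exposed to test compounds. Growth inhibition was measured relative to vehicle-treated controls.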

[2] = NCI Yeast Anticancer Drug Screen. Data for the wt1 strain (AID 149);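 also: 0% = growth of vehicle-treated wt1 cultures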; details: S. cerevisiae wt1 strain (SPY 50644) growth inhibition, active compounds read high
How it was run: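 Each compound is tested on wt1 yeast and the loss of growth versus vehicle gives the inhibition value.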

[3] = NCI Yeast Anticancer Drug Screen. Data for the rad50EPP+ strain (AID 151);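 also: 0% = growth of vehicle-treated control cultures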; details: S. cerevisiae rad50 mutant strain, active compounds read high
How it was run: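 Yeast strain carrying rad50 alteration (rad50EPP+) exposed to compounds; growth inhibition measured relative to vehicle-treated controls.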

[4] = NCI Yeast Anticancer Drug Screen. Data for the mgt1 strain (AID 153); details: S. cerevisiae mgt1 mutant growth inhibition, active compounds read high
How it was run: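 Yeast mgt1 strain (DNA repair/cell-cycle alteration panel) exposed to compounds; growth inhibition measured relative to vehicle-treated controls.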

[5] = NCI Yeast Anticancer Drug Screen. Data for the rad50 strain (AID 155);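 also: 0% = growth of vehicle-only cultures of the same strain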; details: S. cerevisiae rad50 strain growth inhibition, active compounds read high
How it was run: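 Vehicle-treated cultures provide the reference for the growth inhibition reported for compound-exposed, repair-deficient yeast.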

[6] = NCI Yeast Anticancer Drug Screen. Data for the mec2-1 strain (AID 157); details: S. cerevisiae mec2-1 strain, active compounds read high
How it was run: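 mec2-1 yeast strain, carrying an alteration in DNA damage repair or cell cycle control, was exposed to compounds; growth inhibition was measured relative to vehicle-treated controls.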

[7] = NCI Yeast Anticancer Drug Screen. Data for the rad14 strain (AID 159);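 also: 0% = growth of vehicle-treated control cultures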; details: S. cerevisiae rad14 strain growth inhibition, active compounds read high
How it was run: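 Inhibition of growth is reported for a repair-deficient yeast mutant following compound treatment, calculated relative to cultures that received vehicle.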

[8] = NCI Yeast Anticancer Drug Screen. Data for the sgs1 mgt1 strain (AID 161);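 also: 0% = growth of cultures given vehicle only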; details: S. cerevisiae sgs1 mgt1 strain, active compounds read high
How it was run: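 This yeast growth screen uses a strain with defined DNA-repair lesions; compound-treated growth is compared with vehicle-treated growth.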

[9] = NCI Yeast Anticancer Drug Screen. Data for the CLN2oe strain (AID 163);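 also: 0% = growth of vehicle-only control cultures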; details: S. cerevisiae CLN2oe strain, active compounds read high
How it was run: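 Yeast cells carrying a defined cell-cycle control alteration were exposed to test compounds. Growth inhibition was scored against vehicle-treated control cultures.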

[10] = NCI Yeast Anticancer Drug Screen. Data for the cln2 rad14 strain (AID 165);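 also: 0% = growth equal to vehicle treated cultures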; details: S. cerevisiae cln2 rad14 strain, active compounds read high
How it was run: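 Yeast carrying cln2 and rad14 alterations (cell cycle control and DNA damage repair) were exposed to compounds. Growth inhibition was measured against vehicle-treated controls.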

[11] = NCI Yeast Anticancer Drug Screen. Data for the bub3 strain (AID 167); details: S. cerevisiae bub3 mutant strain, active compounds read high
How it was run: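 Mutant yeast screening strain plus compound; vehicle-treated cultures serve as the 0% inhibition reference.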

[12] = NCI Yeast Anticancer Drug Screen. Data for the wt2 strain (AID 169); details: S. cerevisiae wt2 strain growth inhibition, active compounds read high
How it was run: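 Yeast cells were exposed to test compounds, and growth inhibition was measured relative to vehicle-treated controls.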

[13] = NCI Yeast Anticancer Drug Screen. Data for the mlh1 strain (AID 171);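 also: 0% = growth of vehicle-treated control cultures of the same strain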; details: S. cerevisiae mlh1 strain growth inhibition, active compounds read high
How it was run: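 Yeast carrying a defined genetic alteration in DNA damage repair or cell cycle control were exposed to test compounds. Growth inhibition was measured relative to vehicle-treated controls.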

[14] = NCI Yeast Anticancer Drug Screen. Data for the sgs1 strain (AID 173);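 also: 0% = growth of vehicle-only control cultures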; details: S. cerevisiae sgs1 mutant, active compounds read high
How it was run: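 Yeast mutant strains carrying defined defects in DNA damage repair or cell cycle control were exposed to test compounds. Growth inhibition was scored against vehicle-treated controls.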

[15] = NCI Yeast Anticancer Drug Screen. Data for the mlh1 rad18 strain (AID 175); details: S. cerevisiae mlh1 rad18 strain growth inhibition, active compounds read high
How it was run: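 Growth inhibition of the yeast strain was measured after compound exposure and expressed relative to vehicle-treated controls. The strain carries defined defects in DNA damage repair.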

[16] = NCI Yeast Anticancer Drug Screen. Data for the rad18 strain (AID 177); details: S. cerevisiae rad18 mutant growth inhibition, active compounds read high
How it was run: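 Yeast carrying a defined DNA damage repair alteration were exposed to compounds. Growth inhibition was expressed relative to vehicle-treated controls.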

[17] = at 5.0 µM (retest, dose inferred, filed as 0.5)
[18] = at 50.0 µM (retest, dose inferred, filed as 5.0)

Measured: growth inhibition

C(=C\c1ccccc1)/COc1ccccc1C(N1CCOCC1)n1nc2ccccc2n1 (stereo unspecified)
active: [1]; at 33.0 µM 85% | [1]; at 100.0 µM 97% | [2]; at 33.0 µM 88% | [2]; at 100.0 µM 98% | [3]; at 100.0 µM 95% | [4]; at 33.0 µM 91% | [4]; at 100.0 µM 98% | [5]; at 33.0 µM 96% | [5]; [18] 98% | [5]; at 50.0 µM 98.1% | [5]; at 100.0 µM 97% | [6]; at 33.0 µM 86% | [6]; [18] 95% | [6]; at 50.0 µM 98.8% | [6]; at 100.0 µM 98% | [7]; at 33.0 µM 97% | [7]; at 100.0 µM 98% | [8]; [18] 97% | [8]; at 50.0 µM 97.9% | [9]; at 100.0 µM 93% | [10]; [18] 81% | [10]; at 50.0 µM 91.2% | [11]; at 33.0 µM 86% | [11]; [18] 98% | [11]; at 50.0 µM 98.3% | [11]; at 100.0 µM 97% | [12]; at 33.0 µM 95% | [12]; at 100.0 µM 99% | [13]; at 33.0 µM 93% | [13]; at 100.0 µM 97% | [14]; at 33.0 µM 96% | [14]; at 100.0 µM 99% | [15]; [18] 99% | [15]; at 50.0 µM 99% | [16]; at 33.0 µM 86% | [16]; at 100.0 µM 98%
inactive: [1]; at 1.2 µM 3% | [1]; at 3.7 µM 3% | [1]; at 11.0 µM 13% | [2]; at 1.2 µM 32% | [2]; at 3.7 µM 36% | [2]; at 11.0 µM 33% | [3]; at 1.2 µM -5% | [3]; at 3.7 µM 1% | [3]; at 11.0 µM 25% | [3]; at 33.0 µM 64% | [4]; at 1.2 µM 8% | [4]; at 3.7 µM 9% | [4]; at 11.0 µM 20% | [5]; at 1.2 µM -6% | [5]; at 3.7 µM -21% | [5]; [17] -9% | [5]; at 11.0 µM 8% | [6]; at 1.2 µM -19% | [6]; at 3.7 µM -13% | [6]; [17] 3% | [6]; at 11.0 µM -1% | [7]; at 1.2 µM -4% | [7]; at 3.7 µM 0% | [7]; at 11.0 µM 35% | [8]; [17] -1% | [9]; at 1.2 µM 0% | [9]; at 3.7 µM -9% | [9]; at 11.0 µM -10% | [9]; at 33.0 µM 11% | [10]; [17] 11% | [11]; at 1.2 µM 1% | [11]; at 3.7 µM -14% | [11]; [17] 3% | [11]; at 11.0 µM -4% | [12]; at 1.2 µM -4% | [12]; at 3.7 µM 1% | [12]; at 11.0 µM 25% | [13]; at 1.2 µM -2% | [13]; at 3.7 µM -2% | [13]; at 11.0 µM 37% | [14]; at 1.2 µM 23% | [14]; at 3.7 µM 22% | [14]; at 11.0 µM 54% | [15]; [17] 16% | [16]; at 1.2 µM -2% | [16]; at 3.7 µM -7% | [16]; at 11.0 µM 6%

O=CNc1ccc2c(c1)C(=O)c1ccccc1-2
active: [1]; at 33.0 µM 94% | [1]; at 100.0 µM 97% | [2]; at 100.0 µM 85% | [3]; at 33.0 µM 86% | [3]; at 100.0 µM 95% | [4]; at 100.0 µM 97% | [5]; at 33.0 µM 93% | [5]; [18] 75% | [5]; at 50.0 µM 94.2% | [5]; at 100.0 µM 96% | [6]; at 100.0 µM 95% | [7]; at 100.0 µM 96% | [9]; at 100.0 µM 75% | [11]; at 100.0 µM 87% | [12]; at 100.0 µM 96% | [13]; at 33.0 µM 72% | [13]; at 100.0 µM 97% | [14]; at 100.0 µM 94% | [16]; at 100.0 µM 94%
inactive: [1]; at 1.2 µM 8% | [1]; at 3.7 µM 15% | [1]; at 11.0 µM 40% | [2]; at 1.2 µM -2% | [2]; at 3.7 µM -1% | [2]; at 11.0 µM 8% | [2]; at 33.0 µM 27% | [3]; at 1.2 µM 5% | [3]; at 3.7 µM 12% | [3]; at 11.0 µM 26% | [4]; at 1.2 µM 4% | [4]; at 3.7 µM 5% | [4]; at 11.0 µM 9% | [4]; at 33.0 µM 47% | [5]; at 1.2 µM 13% | [5]; at 3.7 µM 22% | [5]; [17] 7% | [5]; at 11.0 µM 37% | [6]; at 1.2 µM 3% | [6]; at 3.7 µM 4% | [6]; [17] 6% | [6]; at 11.0 µM 3% | [6]; at 33.0 µM 36% | [6]; [18] 37% | [6]; at 50.0 µM 37.7% | [7]; at 1.2 µM 5% | [7]; at 3.7 µM 9% | [7]; at 11.0 µM 14% | [7]; at 33.0 µM 46% | [8]; [17] 5% | [8]; [18] 55% | [8]; at 50.0 µM 19.3% | [9]; at 1.2 µM 10% | [9]; at 3.7 µM 10% | [9]; at 11.0 µM 18% | [9]; at 33.0 µM 37% | [10]; [17] -15% | [10]; [18] -5% | [10]; at 50.0 µM 26.8% | [11]; at 1.2 µM 9% | [11]; at 3.7 µM 0% | [11]; [17] -6% | [11]; at 11.0 µM 16% | [11]; at 33.0 µM 61% | [11]; [18] 66% | [11]; at 50.0 µM 62.9% | [12]; at 1.2 µM -2% | [12]; at 3.7 µM 0% | [12]; at 11.0 µM 8% | [12]; at 33.0 µM 48% | [13]; at 1.2 µM 3% | [13]; at 3.7 µM 10% | [13]; at 11.0 µM 16% | [14]; at 1.2 µM -2% | [14]; at 3.7 µM 0% | [14]; at 11.0 µM 6% | [14]; at 33.0 µM 52% | [15]; [17] 4% | [15]; [18] 61% | [15]; at 50.0 µM 69.5% | [16]; at 1.2 µM 2% | [16]; at 3.7 µM 3% | [16]; at 11.0 µM 7% | [16]; at 33.0 µM 52%
